# PubChem BioAssay (NCI)
# Compounds without any hit were thinned out: in the full panel of roughly 79,000, 15% have a hit. Values without a mark were called inactive. Active and inactive are the calls of the source. No stated cut-off is given here; in the data, active means growth inhibition above about 70%; inactive means the rest.
# Columns and labels:
# [1] = NCI Yeast Anticancer Drug Screen. Data for the rad50 strain (AID 155);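 further: 0% = growth of vehicle-only cultures of the same strain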; settings: S. cerevisiae rad50 strain growth inhibition, stronger effect = higher value
# Procedure, shortened: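 DNA repair mutant yeast, compound exposure, growth read-out; inhibition is taken relative to vehicle.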
# [2] = NCI Yeast Anticancer Drug Screen. Data for the mec2-1 strain (AID 157); settings: S. cerevisiae mec2-1 strain, stronger effect = higher value
# Procedure, shortened: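 Cells of the genetically defined mec2-1 yeast strain are incubated with test compound. Inhibition of growth is calculated against vehicle-treated controls.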
# [3] = NCI Yeast Anticancer Drug Screen. Data for the sgs1 mgt1 strain (AID 161);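 further: 0% = growth of cultures given vehicle only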; settings: S. cerevisiae sgs1 mgt1 strain, stronger effect = higher value
# Procedure, shortened: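 Read-out: growth inhibition vs vehicle controls. Cells: mutant yeast strain deficient in DNA damage repair.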
# [4] = NCI Yeast Anticancer Drug Screen. Data for the cln2 rad14 strain (AID 165);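 further: 0% = growth equal to vehicle treated cultures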; settings: S. cerevisiae cln2 rad14 strain, stronger effect = higher value
# Procedure, shortened: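 The screen exposed genetically defined yeast (cln2 rad14) to test compounds and scored growth inhibition relative to vehicle-treated controls.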
# [5] = NCI Yeast Anticancer Drug Screen. Data for the bub3 strain (AID 167); settings: S. cerevisiae bub3 mutant strain, stronger effect = higher value
# Procedure, shortened: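 In this screen, a yeast mutant lacking normal mitotic checkpoint function is challenged with compound. Relative growth versus vehicle gives the inhibition value.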
# [6] = NCI Yeast Anticancer Drug Screen. Data for the mlh1 rad18 strain (AID 175); settings: S. cerevisiae mlh1 rad18 strain growth inhibition, stronger effect = higher value
# Procedure, shortened: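 Compound-treated yeast growth, normalised to vehicle controls. Strain bears defined DNA repair mutations.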
# [7] = at 5.0 µM (retest, dose inferred, filed as 0.5)
# [8] = at 50.0 µM (retest, dose inferred, filed as 5.0)
Structure (SMILES),"growth inhibition [1, 7]","growth inhibition [1, 8]",growth inhibition ([1]; at 50.0 µM),"growth inhibition [2, 7] [%]","growth inhibition [2, 8]",growth inhibition ([2]; at 50.0 µM),"growth inhibition [3, 7]","growth inhibition [3, 8]",growth inhibition ([3]; at 50.0 µM) [%],"growth inhibition [4, 7] [%]","growth inhibition [4, 8]",growth inhibition ([4]; at 50.0 µM) [%],"growth inhibition [5, 7]","growth inhibition [5, 8]",growth inhibition ([5]; at 50.0 µM),"growth inhibition [6, 7]","growth inhibition [6, 8]",growth inhibition ([6]; at 50.0 µM)
O=C1/C(=C/c2ccccc2[N+](=O)[O-])COc2ccccc21,37%,94% (active),-4%,28,96% (active),12.7%,21%,92% (active),13.2,28,94% (active),8.75,34%,98% (active),15.1%,23%,98% (active),8.65%
O=C/C=C/c1cc([N+](=O)[O-])ccc1Cl,-138%,77% (active),81.5% (active),-47,79% (active),79.5% (active),-59%,83% (active),57.4,-55,46%,46.1,-80%,65%,79.2% (active),-137%,86% (active),93.3% (active)
CCCC(=O)OCc1cc(=O)n(C)c2c3c4c(cc12)c(C)cc(=O)n4CO3,86% (active),99% (active),25%,58,100% (active),-11.2%,79% (active),100% (active),22.8,63,99% (active),13.6,84% (active),98% (active),-11%,83% (active),99% (active),22.4%
CCOC(=O)c1c(Br)c(-c2ccc(Br)cc2)c(Br)n1C,-6%,1%,7.95%,-7,-29%,-16.1%,-11%,-1%,-6.25,29,-25%,24.1,-11%,-15%,-7%,-8%,-12%,-10.6%
Nc1ccc2c(c1)S(=O)(=O)c1cc(O)ccc1O2,23%,18%,32.9%,10,20%,-26.8%,13%,25%,-22.6,11,24%,-4.55,21%,28%,-15.2%,8%,5%,-71%
O=C(CCl)[O][Bi]([O]C(=O)CCl)([c]1ccccc1)([c]1ccccc1)[c]1ccccc1,10%,51%,13%,11,58%,15.7%,32%,83% (active),-8.4,26,59%,5.75,31%,85% (active),10.2%,17%,71% (active),23.1%
